Of roughly 8,800 targets only a part is listed; those with a hit were picked by preference. About 0.5% of all pairs of compound and target were hits.
Columns and labels:
Test in all cases: log2 fold change, soluble protein after heating vs DMSO (PISA); higher = thermal stabilisation; K562 lysate, 10 uM; active = over 0.2 and 3.5 SD of the protein, either way, in both replicates (recomputed)
vemurafenib = compound: CCCS(=O)(=O)Nc1ccc(F)c(C(=O)c2c[nH]c3ncc(-c4ccc(Cl)cc4)cc23)c1F [vemurafenib]
How it was run: (§1)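 K562 pellets were dounce-homogenised in PBS pH 7.4 with 1 mM MgCl2, and the crude extract at 1 mg/mL protein was treated with 10 μM compound for 30 min. Aliquots were heated for 3 min across 48°C-58°C, pooled, and brought to 0.5% NP-40 at 4°C; soluble protein was the supernatant after 21,000xg for 90 min. Soluble protein was quantified by TMTpro 16plex LC-MS/MS with channel sums equalised, and reported as log2 fold change in thermal stability against DMSO controls, with values from duplicates.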

[1] = compound: CCCS(=O)(=O)Nc1ccc(F)c(C(=O)c2c[nH]c3ncc(Cl)cc23)c1F
How it was run: as §1

barasertib = compound: CCN(CCCOc1ccc2c(Nc3cc(CC(=O)Nc4cccc(F)c4)[nH]n3)ncnc2c1)CCOP(=O)(O)O [barasertib]
How it was run: as §1

volasertib = compound: CC[C@@H]1C(=O)N(C)c2cnc(Nc3ccc(C(=O)N[C@H]4CC[C@H](N5CCN(CC6CC6)CC5)CC4)cc3OC)nc2N1C(C)C [volasertib]
How it was run: as §1

[2] = compound: CCn1c(C(=O)N(C2CC2)C2CC2)cc2c3c(ncn3C)c(Nc3cc(C)n(C)n3)nc21
How it was run: as §1

[3] = compound: CCn1cc(-c2ccnc3[nH]c(-c4cccc(CN(C)C)c4)cc23)c(-c2ccc(NC(=O)N(C)C)cc2)n1
How it was run: as §1

[4] = compound: CN1CCC(CNc2ccc3ncc(-c4cccc(OC(F)(F)F)c4)n3n2)CC1
How it was run: as §1

saracatinib = compound: CN1CCN(CCOc2cc(OC3CCOCC3)c3c(Nc4c(Cl)ccc5c4OCO5)ncnc3c2)CC1 [saracatinib]
How it was run: as §1

sotrastaurin = compound: CN1CCN(c2nc(C3=C(c4c[nH]c5ccccc45)C(=O)NC3=O)c3ccccc3n2)CC1 [sotrastaurin]
How it was run: as §1

alvocidib = compound: CN1CC[C@H](c2c(O)cc(O)c3c(=O)cc(-c4ccccc4Cl)oc23)[C@H](O)C1 [alvocidib]
How it was run: as §1

Tubastatin A = compound: CN1CCc2c(c3ccccc3n2Cc2ccc(C(=O)NO)cc2)C1 [Tubastatin A]
How it was run: as §1

[5] = compound: CNC(=O)C1=CC=CC=C1NC2=NC(=NC=C2Cl)NC3=C(C=C(C=C3)N4CCOCC4)OC
How it was run: as §1

defactinib = compound: CNC(=O)c1ccc(Nc2ncc(C(F)(F)F)c(NCc3nccnc3N(C)S(C)(=O)=O)n2)cc1 [defactinib]
How it was run: as §1

[6] = compound: CNc1nc(-c2ccc3c(N)n[nH]c3c2)cc(N2C[C@@H](C(=O)NC3CCCCC3)CC[C@H]2C)n1
How it was run: as §1

alisertib = compound: COc1cc(Nc2ncc3c(n2)-c2ccc(Cl)cc2C(c2c(F)cccc2OC)=NC3)ccc1C(=O)O [alisertib]
How it was run: as §1

[7] = compound: COc1cc2nc(-c3cc(F)ccc3O)nc(N[C@@H]3CNC[C@H]3C(C)(C)O)c2cc1OC
How it was run: as §1

gefitinib = compound: COc1cc2ncnc(Nc3ccc(F)c(Cl)c3)c2cc1OCCCN1CCOCC1 [gefitinib]
How it was run: as §1

[8] = compound: CC[C@@H]1C(=O)N(C)c2cnc(Nc3ccc(C(=O)NC4CCN(C)CC4)cc3OC)nc2N1C1CCCC1
How it was run: as §1

encorafenib = compound: COC(=O)N[C@@H](C)CNc1nccc(-c2cn(C(C)C)nc2-c2cc(Cl)cc(NS(C)(=O)=O)c2F)n1 [encorafenib]
How it was run: as §1

[9] = compound: COC(=O)[C@H](CCSC)NC(=O)C1=C(C=C(C=C1)NC[C@H](CS)N)C2=CC=CC=C2
How it was run: as §1

Measured: log2 fold change

RNF149 (UniProt Q8NC42)
Sequence of UniProt Q8NC42 (Q8NC42 whole entry, looked up): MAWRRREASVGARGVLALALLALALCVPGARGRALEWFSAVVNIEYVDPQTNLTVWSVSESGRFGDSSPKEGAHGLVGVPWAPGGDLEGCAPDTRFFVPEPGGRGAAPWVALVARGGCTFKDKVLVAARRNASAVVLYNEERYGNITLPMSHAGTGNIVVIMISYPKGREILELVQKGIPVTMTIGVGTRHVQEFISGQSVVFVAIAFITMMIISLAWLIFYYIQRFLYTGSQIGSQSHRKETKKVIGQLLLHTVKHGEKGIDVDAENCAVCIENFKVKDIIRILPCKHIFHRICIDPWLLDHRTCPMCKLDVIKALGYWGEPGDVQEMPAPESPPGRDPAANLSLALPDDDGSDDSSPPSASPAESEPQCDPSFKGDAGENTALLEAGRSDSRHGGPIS
inactive: vemurafenib -0.026 | [1] -0.15 | barasertib 0.026 | volasertib -0.063 | [2] -0.162 | [3] 0.343 | [4] 0.02 | saracatinib 0.021 | sotrastaurin -0.081 | alvocidib -0.038 | Tubastatin A -0.047 | [5] 0.02 | defactinib 0.028 | [6] 0.004 | [7] -0.059 | gefitinib -0.075
active: alisertib -0.483

RBM22 (UniProt Q9NW64)
Sequence of UniProt Q9NW64 (Q9NW64 whole entry, looked up): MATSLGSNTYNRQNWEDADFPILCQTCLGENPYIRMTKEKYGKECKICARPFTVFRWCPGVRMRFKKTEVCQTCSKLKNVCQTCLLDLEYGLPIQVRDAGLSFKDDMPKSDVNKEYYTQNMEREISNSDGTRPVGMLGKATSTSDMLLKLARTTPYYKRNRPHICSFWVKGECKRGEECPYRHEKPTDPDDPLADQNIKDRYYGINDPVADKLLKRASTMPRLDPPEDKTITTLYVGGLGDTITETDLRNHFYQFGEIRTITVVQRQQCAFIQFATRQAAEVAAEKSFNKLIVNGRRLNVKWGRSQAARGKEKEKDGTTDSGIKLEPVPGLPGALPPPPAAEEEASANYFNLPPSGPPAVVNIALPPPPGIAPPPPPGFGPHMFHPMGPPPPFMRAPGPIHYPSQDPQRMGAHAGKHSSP
inactive: vemurafenib -0.014 | [1] -0.007 | barasertib 0.022 | [8] 0.078 | volasertib -0.004 | [2] -0.004 | [3] 0.058 | [4] 0.025 | saracatinib 0.01 | sotrastaurin -0.08 | alvocidib 0.022 | Tubastatin A 0.019 | [5] 0.009 | defactinib 0.001 | [6] 0.179 | encorafenib 0.05 | [9] -0.11 | alisertib 0.002 | [7] 0.026 | gefitinib 0.031

RBBP7 (UniProt Q16576)
Sequence of UniProt Q16576 (Q16576 whole entry, looked up): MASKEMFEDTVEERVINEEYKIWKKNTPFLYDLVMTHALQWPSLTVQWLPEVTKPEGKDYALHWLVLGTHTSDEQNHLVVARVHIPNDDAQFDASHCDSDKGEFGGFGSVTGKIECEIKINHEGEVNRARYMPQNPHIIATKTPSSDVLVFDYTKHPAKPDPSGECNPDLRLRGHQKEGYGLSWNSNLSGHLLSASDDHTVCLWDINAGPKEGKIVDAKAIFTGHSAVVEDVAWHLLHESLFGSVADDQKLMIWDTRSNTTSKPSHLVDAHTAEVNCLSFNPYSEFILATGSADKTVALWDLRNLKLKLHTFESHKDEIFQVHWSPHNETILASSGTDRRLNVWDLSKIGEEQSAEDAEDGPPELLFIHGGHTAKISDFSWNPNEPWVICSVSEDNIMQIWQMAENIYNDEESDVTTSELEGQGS
inactive: vemurafenib 0.044 | [1] -0.021 | barasertib -0.072 | [8] -0.017 | volasertib -0.004 | [2] -0.002 | saracatinib 0.021 | sotrastaurin 0.043 | Tubastatin A -0.005 | [5] 0.006 | defactinib -0.018 | [6] -0.125 | encorafenib 0.032 | [9] -0.021 | alisertib 0.014 | [7] -0.003 | gefitinib 0.006

RPL8 (UniProt P62917)
inactive: vemurafenib -0.055 | [1] 0.013 | barasertib -0.042 | [8] -0.09 | volasertib -0.012 | [2] 0.021 | [3] 0.208 | [4] -0.014 | saracatinib -0.009 | sotrastaurin -0.038 | alvocidib 0.007 | Tubastatin A 0.023 | [5] 0.02 | defactinib 0.038 | [6] 0.104 | encorafenib 0.022 | [9] -0.046 | alisertib 0.018 | [7] -0.008 | gefitinib 0.011

RAP1B (UniProt F5GZG1)
inactive: vemurafenib 0.025 | [1] -0.069 | barasertib 0.043 | [8] -0.013 | volasertib -0.015 | [3] 0.471 | [4] 0.041 | saracatinib 0.094 | sotrastaurin -0.038 | alvocidib -0.118 | [5] 0.01 | defactinib -0.05 | [6] -0.104 | encorafenib 0.056 | [9] 0.124 | alisertib 0.059 | [7] 0.002 | gefitinib 0.071

RTTN (UniProt Q86VV8)
inactive: vemurafenib 0.066 | [1] 0.011 | barasertib 0.043 | [8] -0.101 | volasertib -0.293 | [2] 0.099 | [3] -0.347 | [4] -0.316 | saracatinib 0.047 | alvocidib 0.088 | Tubastatin A -0.242 | [5] 0.082 | defactinib 0.401 | [6] 0.018 | encorafenib 0.069 | [9] -0.085 | alisertib -0.002 | [7] -0.301 | gefitinib 0.049

RPLP0P6 (UniProt Q8NHW5)
inactive: vemurafenib -0.002 | [1] 0.012 | barasertib -0.121 | [8] 0.009 | volasertib -0.009 | [2] -0.02 | [3] -0.011 | [4] 0.017 | saracatinib -0.011 | sotrastaurin -0.02 | alvocidib -0.018 | Tubastatin A 0.015 | [5] -0.001 | defactinib -0.014 | [6] 0.023 | encorafenib 0.001 | [9] 0.018 | alisertib 0.004 | [7] 0.023 | gefitinib -0.019

RANBP2 (UniProt P49792)
inactive: vemurafenib -0.031 | [1] 0.015 | barasertib 0.043 | [8] -0.022 | volasertib -0.048 | [2] 0.026 | [3] -0.019 | [4] -0.031 | saracatinib 0.018 | sotrastaurin 0.015 | alvocidib -0.001 | Tubastatin A -0.169 | [5] 0.011 | defactinib 0.004 | [6] -0.041 | encorafenib 0.038 | [9] 0.042 | alisertib -0.01 | [7] 0 | gefitinib -0.013

RDH14 (UniProt Q9HBH5)
Sequence of UniProt Q9HBH5 (Q9HBH5 whole entry, looked up): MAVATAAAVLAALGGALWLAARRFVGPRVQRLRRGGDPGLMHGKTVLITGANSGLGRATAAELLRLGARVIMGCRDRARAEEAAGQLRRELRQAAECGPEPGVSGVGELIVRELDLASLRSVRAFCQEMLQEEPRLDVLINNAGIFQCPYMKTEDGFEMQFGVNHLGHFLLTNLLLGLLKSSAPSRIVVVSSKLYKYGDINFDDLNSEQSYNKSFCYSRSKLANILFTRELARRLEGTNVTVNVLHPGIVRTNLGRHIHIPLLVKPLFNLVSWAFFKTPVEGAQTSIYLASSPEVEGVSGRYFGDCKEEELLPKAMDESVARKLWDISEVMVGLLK
inactive: vemurafenib 0.038 | [1] 0.026 | barasertib -0.007 | [8] -0.076 | volasertib -0.022 | [2] 0.009 | [3] -0.228 | [4] 0.061 | saracatinib -0.015 | sotrastaurin 0.074 | alvocidib -0.001 | Tubastatin A -0.033 | [5] 0.088 | defactinib -0.044 | [6] -0.123 | encorafenib -0.028 | [9] -0.199 | alisertib 0.07 | [7] -0.043 | gefitinib -0.07

RABEPK (UniProt Q7Z6M1)
Sequence of UniProt Q7Z6M1 (Q7Z6M1 whole entry, looked up): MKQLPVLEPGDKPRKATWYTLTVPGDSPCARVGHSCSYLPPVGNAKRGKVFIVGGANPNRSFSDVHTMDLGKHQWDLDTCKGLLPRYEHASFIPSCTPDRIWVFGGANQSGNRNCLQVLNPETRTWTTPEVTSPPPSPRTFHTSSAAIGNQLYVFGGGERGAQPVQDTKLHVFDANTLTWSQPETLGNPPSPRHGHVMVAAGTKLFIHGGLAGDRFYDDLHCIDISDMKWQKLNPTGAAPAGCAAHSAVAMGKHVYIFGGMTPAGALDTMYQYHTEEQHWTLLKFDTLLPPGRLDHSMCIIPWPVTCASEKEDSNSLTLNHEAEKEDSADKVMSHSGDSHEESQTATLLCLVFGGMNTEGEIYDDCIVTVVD
inactive: vemurafenib -0.024 | [1] 0.003 | barasertib -0.066 | [8] 0.014 | volasertib -0.006 | [2] -0.021 | [3] 0.015 | [4] 0.011 | saracatinib -0.02 | sotrastaurin -0.028 | alvocidib 0.03 | Tubastatin A -0.048 | [5] 0.004 | defactinib 0.014 | [6] -0.025 | encorafenib 0.004 | [9] 0.032 | alisertib 0.002 | [7] 0 | gefitinib 0.01

RPS9 (UniProt P46781)
active: [3] 0.302
inactive: vemurafenib -0.037 | [1] -0.01 | barasertib -0.003 | [8] -0.074 | volasertib -0.005 | [2] 0.03 | [4] -0.063 | saracatinib 0 | sotrastaurin -0.023 | alvocidib 0.053 | Tubastatin A 0.006 | [5] -0.036 | defactinib -0.064 | [6] 0.006 | encorafenib -0.022 | [9] 0.065 | alisertib 0.004 | [7] -0.003 | gefitinib -0.033

RINT1 (UniProt Q6NUQ1)
Sequence of UniProt Q6NUQ1 (Q6NUQ1 whole entry, looked up): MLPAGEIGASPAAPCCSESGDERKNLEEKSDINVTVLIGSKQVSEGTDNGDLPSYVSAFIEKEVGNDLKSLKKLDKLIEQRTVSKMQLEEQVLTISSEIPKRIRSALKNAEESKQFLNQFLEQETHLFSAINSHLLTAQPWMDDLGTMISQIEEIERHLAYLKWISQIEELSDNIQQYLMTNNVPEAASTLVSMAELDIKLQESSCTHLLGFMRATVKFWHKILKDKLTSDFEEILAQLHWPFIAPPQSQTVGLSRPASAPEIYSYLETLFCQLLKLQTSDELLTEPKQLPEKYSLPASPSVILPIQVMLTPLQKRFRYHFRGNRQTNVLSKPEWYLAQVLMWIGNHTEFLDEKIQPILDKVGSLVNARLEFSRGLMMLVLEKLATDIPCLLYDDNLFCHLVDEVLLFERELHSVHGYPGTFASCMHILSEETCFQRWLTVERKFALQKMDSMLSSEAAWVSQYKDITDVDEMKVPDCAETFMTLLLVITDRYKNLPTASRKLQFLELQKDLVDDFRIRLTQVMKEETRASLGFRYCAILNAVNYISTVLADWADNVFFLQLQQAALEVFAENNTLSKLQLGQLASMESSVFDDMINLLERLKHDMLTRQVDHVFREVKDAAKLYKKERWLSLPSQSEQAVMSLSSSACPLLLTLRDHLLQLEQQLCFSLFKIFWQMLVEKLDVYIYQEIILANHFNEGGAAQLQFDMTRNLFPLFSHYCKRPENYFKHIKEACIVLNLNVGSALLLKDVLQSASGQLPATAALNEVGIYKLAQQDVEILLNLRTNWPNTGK
inactive: vemurafenib 0.065 | [1] 0.022 | barasertib 0.095 | [8] -0.055 | volasertib -0.113 | [2] 0.088 | [3] -0.048 | [4] -0.044 | saracatinib 0.095 | sotrastaurin 0.058 | alvocidib 0.041 | Tubastatin A -0.083 | [5] 0.011 | defactinib 0.047 | [6] -0.072 | encorafenib 0.01 | [9] -0.017 | alisertib -0.086 | [7] 0.065 | gefitinib 0.035

RXRB isoform 3 (UniProt P28702)
Sequence of UniProt P28702 (P28702 whole entry, looked up): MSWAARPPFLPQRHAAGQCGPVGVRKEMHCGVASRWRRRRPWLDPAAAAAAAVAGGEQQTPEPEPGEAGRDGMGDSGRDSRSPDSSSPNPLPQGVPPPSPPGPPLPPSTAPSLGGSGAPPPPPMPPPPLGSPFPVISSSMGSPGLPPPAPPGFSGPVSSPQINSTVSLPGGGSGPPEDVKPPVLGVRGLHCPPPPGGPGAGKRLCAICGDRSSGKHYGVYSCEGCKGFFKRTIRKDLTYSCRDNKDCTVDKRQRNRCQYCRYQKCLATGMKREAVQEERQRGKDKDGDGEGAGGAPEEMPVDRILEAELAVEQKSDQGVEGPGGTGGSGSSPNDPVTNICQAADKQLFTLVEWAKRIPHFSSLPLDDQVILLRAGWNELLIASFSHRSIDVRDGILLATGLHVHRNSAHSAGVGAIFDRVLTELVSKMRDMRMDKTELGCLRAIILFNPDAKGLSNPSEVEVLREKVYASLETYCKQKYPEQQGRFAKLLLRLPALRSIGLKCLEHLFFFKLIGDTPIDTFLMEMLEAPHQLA
inactive: vemurafenib 0.028 | [1] 0.136 | barasertib 0.106 | [8] 0.008 | volasertib -0.125 | [3] -0.008 | [4] -0.089 | saracatinib -0.048 | sotrastaurin -0.051 | alvocidib 0.008 | [5] 0.126 | defactinib 0.05 | [6] -0.003 | encorafenib 0.066 | [9] -0.042 | alisertib -0.044 | [7] 0.073 | gefitinib 0.047

RNPS1 (UniProt Q15287)
Sequence of UniProt Q15287 (Q15287 whole entry, looked up): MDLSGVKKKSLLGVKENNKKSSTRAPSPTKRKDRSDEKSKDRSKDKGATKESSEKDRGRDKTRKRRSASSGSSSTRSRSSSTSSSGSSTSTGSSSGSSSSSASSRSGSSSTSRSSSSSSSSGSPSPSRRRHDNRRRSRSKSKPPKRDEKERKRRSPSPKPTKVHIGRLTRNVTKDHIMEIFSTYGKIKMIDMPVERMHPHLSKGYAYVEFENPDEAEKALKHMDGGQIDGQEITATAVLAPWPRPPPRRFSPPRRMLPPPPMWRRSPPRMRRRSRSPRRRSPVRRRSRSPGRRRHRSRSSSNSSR
inactive: vemurafenib -0.03 | [1] 0.001 | barasertib -0.008 | [8] -0.175 | volasertib 0.043 | [2] -0.022 | [3] 0.02 | [4] 0.077 | saracatinib -0.04 | sotrastaurin -0.003 | alvocidib -0.043 | Tubastatin A 0.102 | [5] 0.02 | defactinib -0.009 | [6] 0.029 | encorafenib 0.069 | [9] 0.01 | alisertib 0.02 | [7] 0.01 | gefitinib 0.006

SERAC1 (UniProt Q96JX3)
Sequence of UniProt Q96JX3 (Q96JX3 whole entry, looked up): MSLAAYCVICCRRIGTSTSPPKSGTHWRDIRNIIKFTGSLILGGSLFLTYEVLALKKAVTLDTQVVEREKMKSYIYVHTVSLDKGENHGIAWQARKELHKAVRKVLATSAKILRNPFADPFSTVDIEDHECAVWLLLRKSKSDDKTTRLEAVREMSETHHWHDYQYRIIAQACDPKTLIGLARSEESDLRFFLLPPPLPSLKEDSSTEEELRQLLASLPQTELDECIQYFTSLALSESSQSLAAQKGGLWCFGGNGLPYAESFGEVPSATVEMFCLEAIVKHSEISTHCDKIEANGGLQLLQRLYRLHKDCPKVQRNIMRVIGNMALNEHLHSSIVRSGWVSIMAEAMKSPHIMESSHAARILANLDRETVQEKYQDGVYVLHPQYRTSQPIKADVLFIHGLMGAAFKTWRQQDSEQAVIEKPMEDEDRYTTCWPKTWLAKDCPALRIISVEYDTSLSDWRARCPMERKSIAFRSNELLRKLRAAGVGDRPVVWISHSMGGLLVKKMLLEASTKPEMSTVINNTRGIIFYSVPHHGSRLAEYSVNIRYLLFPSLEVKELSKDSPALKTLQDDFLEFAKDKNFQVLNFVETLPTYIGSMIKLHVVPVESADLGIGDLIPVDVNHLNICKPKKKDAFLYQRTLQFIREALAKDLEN
inactive: barasertib 0.142 | [8] 0.1 | [3] -0.061 | [4] 0.051 | saracatinib -0.096 | alvocidib 0.048 | [5] -0.024 | [6] 0.149 | encorafenib -0.051 | [9] -0.003 | alisertib -0.412 | gefitinib -0.165

RFNG (UniProt Q9Y644)
inactive: alisertib -0.003 | gefitinib 0.424

RYR1 (UniProt P21817)
inactive: [1] -0.038 | barasertib 0.041 | [8] 0.07 | volasertib -0.049 | [2] -0.053 | [3] 0.045 | [4] 0.03 | saracatinib 0.057 | sotrastaurin 0.091 | alvocidib 0.015 | Tubastatin A 0.097 | [5] 0.064 | [6] 0.16 | encorafenib -0.024 | [9] -0.087 | [7] 0.02

RXRA (UniProt P19793)
Sequence of UniProt P19793 (P19793 whole entry, looked up): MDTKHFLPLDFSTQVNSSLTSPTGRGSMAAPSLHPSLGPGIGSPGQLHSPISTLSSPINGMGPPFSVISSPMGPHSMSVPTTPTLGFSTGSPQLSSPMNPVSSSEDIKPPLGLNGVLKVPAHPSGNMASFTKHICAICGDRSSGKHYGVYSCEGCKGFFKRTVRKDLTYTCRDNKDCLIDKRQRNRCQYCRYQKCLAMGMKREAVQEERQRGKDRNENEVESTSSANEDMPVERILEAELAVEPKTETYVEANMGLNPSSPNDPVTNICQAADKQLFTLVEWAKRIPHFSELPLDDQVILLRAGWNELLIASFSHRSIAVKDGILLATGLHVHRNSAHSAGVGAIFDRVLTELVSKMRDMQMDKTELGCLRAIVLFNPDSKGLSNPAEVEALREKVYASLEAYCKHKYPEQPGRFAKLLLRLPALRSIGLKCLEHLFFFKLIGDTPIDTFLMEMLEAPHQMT
active: [3] -0.359
inactive: [1] -0.121 | volasertib 0.026 | [2] -0.061 | [4] 0.13 | saracatinib -0.093 | sotrastaurin 0.013 | alvocidib -0.019 | Tubastatin A 0.138 | [5] -0.06 | [6] 0.072 | alisertib -0.117 | [7] 0.018 | gefitinib 0.043

Source: the supplement of paper PMC10849652
